Results: PubChem BioAssay
The source made the active and inactive calls. Unless noted, the rule behind the calls is not given here.

Experiments:
[1] = resazurin metabolic signal in HepG2 cells – cell-based, resazurin fluorescence, 24 h, PK04 Diversity Set, profiling panel (AID 1172); settings: HepG2 viability, higher = more signal; note: test concentration not given here
[2] = budding yeast growth changes without added modifier – OD600, strain BY4716, 24 h, basal condition, primary screen (AID 1173); settings: S. cerevisiae BY4716 growth, OD600, 24 h; higher = more signal, called active from +8 up or from −8 down
[3] = viability profiling in MM1S myeloma cells – cell-based, resazurin fluorescence, basal, 24 h, PK04 Diversity Set, profiling panel (AID 1174); settings: higher = more signal, called active from +8 up or from −8 down;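 note: MM1S multiple myeloma cell line; test concentration not given here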
[4] = biological target: Dihydroorotate dehydrogenase (quinone), mitochondrial (Plasmodium falciparum (isolate 3D7)) (UniProt Q08210); assay: inhibition of P. falciparum DHODH – biochemical, C-terminal His tag, absorbance 600 nm, primary screen (AID 1175); settings: PfDHODH enzyme, DCIP absorbance 600 nm; higher = more signal, called active from +8 up or from −8 down;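 note: recombinant parasite enzyme with a five histidine tag at its C terminus; test concentration not given here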
[5] = inhibition of PAO1 biofilm formation – strain PAO1, LB-PBS medium, absorbance 600 nm, primary screen (AID 1176); note: test concentration not given here; settings: P. aeruginosa PAO1 growth/biofilm, A600, 12 h; higher = more signal
[6] = growth modulation of vineyard yeast isolate – strain RM11-1a, OD600, basal, 24 h, primary screen (AID 1177);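 note: cultures grown under basal conditions with no added stressor; test concentration not given here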; settings: S. cerevisiae RM11-1a growth, OD600, 24 h; higher = more signal, called active from +8 up or from −8 down
[7] = growth of efflux-deficient E. coli DRC39 – strain DRC39, OD650, 24 h, E. coli filamentation inducers, primary screen (AID 1178);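 note: growth measured as culture turbidity by optical density at 650 nm; test concentration not given here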; settings: E. coli DRC39 acrAB, higher = more signal, called active from +8 up or from −8 down
[8] = growth of efflux-deficient E. coli DRC39 – strain DRC39, OD650, 48 h, E. coli filamentation inducers, primary screen (AID 1179);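 note: screen aims at cell division blockers that make cells filament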; settings: E. coli DRC39 delta-acrAB growth, higher = more signal, called active from +8 up or from −8 down
[9] = viability profiling in RPMI8226 myeloma cells – cell-based, resazurin fluorescence, basal, 24 h, PK04 Diversity Set, profiling panel (AID 1180); settings: higher = more signal;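 note: RPMI8826 multiple myeloma cell line at 5000 cells per well; test concentration not given here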
[10] = biological target: E3 ubiquitin-protein ligase XIAP (Homo sapiens) (UniProt P98170); assay: small molecules binding XIAP protein – biophysical, small-molecule microarray, fluorescence 635 nm, primary screen (AID 1181); settings: higher = more signal;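 note: score merges 667 nm emission and signal to noise over triplicate slides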
E3 ubiquitin-protein ligase XIAP (Homo sapiens), sequence (P98170 whole entry, looked up): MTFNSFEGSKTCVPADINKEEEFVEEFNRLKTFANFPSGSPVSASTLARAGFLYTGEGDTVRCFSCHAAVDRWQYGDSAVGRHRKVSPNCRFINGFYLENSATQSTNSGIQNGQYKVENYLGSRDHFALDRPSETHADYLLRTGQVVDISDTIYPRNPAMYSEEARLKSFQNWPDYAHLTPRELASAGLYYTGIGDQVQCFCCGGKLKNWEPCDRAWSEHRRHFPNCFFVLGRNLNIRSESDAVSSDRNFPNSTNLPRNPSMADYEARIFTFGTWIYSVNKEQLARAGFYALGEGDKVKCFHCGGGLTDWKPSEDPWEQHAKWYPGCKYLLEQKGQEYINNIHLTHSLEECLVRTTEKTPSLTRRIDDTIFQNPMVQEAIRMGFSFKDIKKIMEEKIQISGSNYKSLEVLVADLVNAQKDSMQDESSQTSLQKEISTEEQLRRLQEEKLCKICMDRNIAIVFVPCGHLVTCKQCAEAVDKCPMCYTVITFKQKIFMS

Dihydroorotate dehydrogenase (quinone), mitochondrial (Plasmodium falciparum (isolate 3D7)), sequence (Q08210 whole entry, looked up): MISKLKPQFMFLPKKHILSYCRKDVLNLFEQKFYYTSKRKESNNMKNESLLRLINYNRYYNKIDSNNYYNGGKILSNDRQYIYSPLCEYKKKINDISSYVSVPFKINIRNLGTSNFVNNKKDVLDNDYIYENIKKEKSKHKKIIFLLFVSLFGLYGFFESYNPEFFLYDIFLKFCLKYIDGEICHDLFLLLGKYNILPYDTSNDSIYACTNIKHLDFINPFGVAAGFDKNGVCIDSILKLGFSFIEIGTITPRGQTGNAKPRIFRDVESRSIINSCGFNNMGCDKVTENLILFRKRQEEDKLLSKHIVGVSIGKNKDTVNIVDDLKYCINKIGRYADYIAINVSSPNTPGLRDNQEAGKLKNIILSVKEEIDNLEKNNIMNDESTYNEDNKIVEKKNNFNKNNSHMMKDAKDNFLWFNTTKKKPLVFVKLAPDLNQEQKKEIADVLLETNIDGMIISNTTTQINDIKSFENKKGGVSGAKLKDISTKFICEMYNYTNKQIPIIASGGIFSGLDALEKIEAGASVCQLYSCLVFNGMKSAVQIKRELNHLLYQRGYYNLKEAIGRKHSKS

Structure (SMILES)	z-score [1]	z-score [2]	z-score [3]	composite z-score [4]	z-score [5]	z-score [6]	z-score [7]	z-score [8]	z-score [9]	composite z-score [10]
CC(C)CON=C1[C@H]2CCn3c(=O)n(Cc4cc5c(cc4Cl)OCO5)c(=O)n3[C@H]2[C@H](O)[C@@H]2O[C@H]12	-0.274	-0.761 (inactive)	-0.302 (inactive)	-2.76 (inactive)	-1.4 (inactive)	-0.471 (inactive)	0.42 (inactive)	-1.6 (inactive)	-0.241	-0.0773
CO[C@@H]1COC(=O)CC=C[C@@H](C)[C@@H]2C=C[C@H](O)[C@@H](COC(=O)CC=C[C@H]1C)O2	0.807	-1.65 (inactive)	0.992 (inactive)	-0.0239 (inactive)	0.765 (inactive)	-0.72 (inactive)	0.619 (inactive)	0.799 (inactive)	0.366	0.0177
O=C(NN=C1C[C@@H](O)[C@@H](O)[C@@H]2[C@@H]3C(=O)N(Cc4ccccc4)C(=O)[C@@H]3CC[C@@H]12)OCc1ccccc1	0.348	-1.17 (inactive)	0.0873 (inactive)	-1.65 (inactive)	0.352 (inactive)	-0.139 (inactive)	0.851 (inactive)	0.279 (inactive)	0.131	-0.0344
CON=C1[C@H]2CCn3c(=O)n(-c4ccccc4)c(=O)n3[C@H]2[C@H](O)[C@@H]2O[C@H]12	0.348	-1.45 (inactive)	0.333 (inactive)	-0.984 (inactive)	0.335 (inactive)	-2.21 (inactive)	0.0966 (inactive)	-1.03 (inactive)	0.116	0.0159
CCOC(=O)CCN1C(=O)[C@H]2[C@H]3[C@H](O)[C@H](O)CC(=NOCC(C)C)[C@H]3CC[C@H]2C1=O	-0.823	0.265 (inactive)	-0.662 (inactive)	-1.19 (inactive)	0.246 (inactive)	0.628 (inactive)	0.692 (inactive)	0.686 (inactive)	-0.876	-0.22
COc1cc(O)c(C(=O)C=Cc2ccc3c(c2)OCO3)c(OC)c1	0.0215	1.12 (inactive)	-0.307 (inactive)	1.06 (inactive)	1.2 (inactive)	2.31 (inactive)	-0.45 (inactive)	-1.04 (inactive)	-0.144	0.215
CON=C[C@@H](NS(=O)(=O)c1ccc(C)cc1)[C@H](C)C=CCC(=O)OC	0.27	-0.146 (inactive)	-0.548 (inactive)	0.244 (inactive)	-0.291 (inactive)	0.475 (inactive)	0.717 (inactive)	-0.761 (inactive)	-0.484	-0.0773
C#CCCCON=C1C[C@@H](O)[C@@H](O)[C@@H]2[C@@H]3C(=O)N(C(C)(C)C)C(=O)[C@@H]3CC[C@H]12	-0.375	0.522 (inactive)	-0.0486 (inactive)	-0.396 (inactive)	-0.143 (inactive)	-0.311 (inactive)	0.329 (inactive)	0.221 (inactive)	-0.0553	-0.0849
C#CCCCON=C1C[C@@H](O)[C@@H](O)[C@@H]2[C@@H]3C(=O)N(Cc4ccccc4)C(=O)[C@@H]3CC[C@@H]12	0.71	-0.878 (inactive)	0.736 (inactive)	-1.23 (inactive)	-0.601 (inactive)	-0.0952 (inactive)	0.777 (inactive)	1.2 (inactive)	0.886	-0.267
CCOC(=O)[C@H](CC(C)C)NC(=O)CCC1CC(OC(=O)NCc2ccc3c(c2)OCO3)CC2(CCCC(COC(=O)NCc3cccc(C(F)(F)F)c3)O2)O1 (stereo not given in full)	-0.54	0.3 (inactive)	0.639 (inactive)	0.0645 (inactive)	-0.0691 (inactive)	0.683 (inactive)	-0.718 (inactive)	-0.0974 (inactive)	0.328	-0.148
C=COC[C@@H]1CN2[C@@H](CC[C@@H](C)[C@@H]2c2ccc(Br)cc2)C(=O)O1	-0.32	-4.37 (inactive)	-0.345 (inactive)	-3.12 (inactive)	-1.01 (inactive)	-0.889 (inactive)	-1.03 (inactive)	-1.65 (inactive)	0.169	-0.0669
COC(=O)CC=C[C@@H](C)[C@@H](C=NO[C@@H](C)c1cn([C@H](CO)Cc2ccccc2)nn1)NS(=O)(=O)c1ccc(C)cc1	-1.21	-0.913 (inactive)	-0.412 (inactive)	-1.16 (inactive)	-1.54 (inactive)	-2.06 (inactive)	0.196 (inactive)	0.364 (inactive)	-0.808	-0.349
CCOC(=O)[C@H](Cc1ccccc1)NC(=O)CCC1CC(OC(=O)NCc2cccc3ccccc23)CC2(CCCC(COC(=O)NCC(c3ccccc3)c3ccccc3)O2)O1 (stereo not given in full)	0.812	-0.38 (inactive)	0.923 (inactive)	-0.305 (inactive)	-0.163 (inactive)	-0.714 (inactive)	-0.371 (inactive)	-0.661 (inactive)	1.27	0.0655
CCOC(=O)[C@H](CC(C)C)NC(=O)CCC1CC(OC(=O)NCCc2ccc(F)cc2)CC2(CCCC(COC(=O)NCCc3ccc(Cl)cc3)O2)O1 (stereo not given in full)	0.182	0.0981 (inactive)	-0.0687 (inactive)	-0.188 (inactive)	0.213 (inactive)	-0.596 (inactive)	-0.0646 (inactive)	-0.617 (inactive)	0.48	-0.247
COc1cccc([C@H]2Oc3ccc(OC)cc3C(=NOC(C)CN3CCCCc4nc(C)c(C)cc43)[C@@H]2O)c1 (stereo not given in full)	-0.621	-0.951 (inactive)	-1.16 (inactive)	-0.695 (inactive)	0.253 (inactive)	-0.0905 (inactive)	0.597 (inactive)	0.748 (inactive)	-1.16	-0.0525
CC(C)=CCCC(C)=CCON=C1C[C@@H](O)[C@@H](O)[C@@H]2[C@@H]3C(=O)N(c4ccc(F)cc4F)C(=O)[C@@H]3CC[C@H]12	0.844	-2.97 (inactive)	0.257 (inactive)	-1.42 (inactive)	0.671 (inactive)	-0.777 (inactive)	0.375 (inactive)	0.438 (inactive)	1.32	-0.0939
Cn1c(=O)n2n(c1=O)[C@H]1[C@H](O)[C@@H]3O[C@@H]3C(=NOCc3ccccc3)[C@H]1CC2	0.0287	0.0108 (inactive)	-0.189 (inactive)	-1.08 (inactive)	-0.0242 (inactive)	-0.186 (inactive)	-0.289 (inactive)	-0.265 (inactive)	-0.336	-0.222
COC(=O)[C@@H]1CC[C@H](C)[C@@H](c2ccc(C)cc2)N1C(=O)c1ccc(C=NOC[C@@H](C)[C@H](OCc2ccccc2)C(C)C)cc1	-0.625	-2.56 (inactive)	-0.795 (inactive)	-0.869 (inactive)	-1.16 (inactive)	-2.18 (inactive)	0.413 (inactive)	-1.07 (inactive)	-0.987	-0.135
CCc1cc2c(nc1CC)CCN(CCC(C)=NOC[C@H]1O[C@H](c3ccccc3)C=C[C@@H]1Oc1ccc(OC)cc1)C2	0.0523	-1.75 (inactive)	0.22 (inactive)	-3.81 (inactive)	-0.197 (inactive)	-0.409 (inactive)	-1.58 (inactive)	-1.43 (inactive)	0.218	-0.23
CCCCC#C[C@@H]1C=C[C@H](OC(C)=O)[C@@H](COC(C)=O)O1	0.693	-1.44 (inactive)	-3.24 (inactive)	-0.216 (inactive)	0.909 (inactive)	-0.667 (inactive)	-0.233 (inactive)	-0.248 (inactive)	-1.82	0.474
CO[C@H]1COC(=O)CC=C[C@H](C)[C@@H](OC)COC(=O)[C@H](C)COC(=O)CC=C[C@@H]1C	0.531	-0.319 (inactive)	0.254 (inactive)	0.491 (inactive)	-0.838 (inactive)	0.606 (inactive)	0.827 (inactive)	0.0975 (inactive)	-0.501	-0.256
CCOC(=O)[C@H](Cc1ccccc1)NC(=O)CCC1CC(OC(=O)NCCc2ccc(F)cc2)CC2(CCCC(COC(=O)NCCc3ccc(Cl)cc3)O2)O1 (stereo not given in full)	0.072	-0.0784 (inactive)	0.231 (inactive)	-0.161 (inactive)	-0.0569 (inactive)	0.809 (inactive)	0.869 (inactive)	0.721 (inactive)	0.28	-0.0177
CCOC(=O)[C@H](CC(C)C)NC(=O)CCC1CC(OC(=O)NCCc2ccc(F)cc2)CC2(CCCC(COC(=O)NCC(c3ccccc3)c3ccccc3)O2)O1 (stereo not given in full)	0.184	-0.227 (inactive)	-0.345 (inactive)	0.0649 (inactive)	0.013 (inactive)	0.126 (inactive)	0.113 (inactive)	-1.1 (inactive)	0.465	-0.0994
CCCNC(=O)OC[C@H]1O[C@H](CCON=C(C)CCN2CCc3nc(CC)c(CC)cc3C2)C=C[C@@H]1Oc1ccc(OC)cc1	-1.09	-0.139 (inactive)	-1.45 (inactive)	0.358 (inactive)	-0.598 (inactive)	0.02 (inactive)	-1.13 (inactive)	-1.53 (inactive)	0.622	-0.0559
CCOC(=O)[C@H](CC(C)C)NC(=O)CCC1CC(OC(=O)NCCc2ccc(F)cc2)CC2(CCCC(COC(=O)NCCc3ccccc3OC)O2)O1 (stereo not given in full)	-0.285	-0.376 (inactive)	0.311 (inactive)	-0.991 (inactive)	0.45 (inactive)	0.354 (inactive)	0.61 (inactive)	0.376 (inactive)	0.441	-0.0565
